Reference: PubChem BioAssay AID687001 (Broad Institute, 2013)
Measured potencies and affinities stand elsewhere. Calls of active or inactive are those of the source.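 How the source made its calls: active means signal-lowering compounds whose fitted half-maximal concentration is at or below twice the top tested dose in every run; inconclusive means runs disagree, flat 30 to 70% inhibition, or poor curve fit; inactive means the rest.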

biological target: Protein S100-A4 (Homo sapiens) (UniProt P26447); test: human S100A4 peptide interaction inhibition curves – biochemical, fluorescence polarization, cherry-picked hits, dose response (AID 687001); conditions: FP, S100A4/TAMRA-myosin IIA peptide binding; series mostly up to 11 µM
Sequence (P26447 whole entry, looked up): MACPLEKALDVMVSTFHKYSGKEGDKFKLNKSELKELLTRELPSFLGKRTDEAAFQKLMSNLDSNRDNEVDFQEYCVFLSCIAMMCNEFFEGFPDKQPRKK

outcome, inactive:
CCc1ccc(CNC(=O)C2CCN(S(=O)(=O)N3CCC(C)CC3)CC2)cc1
N/C(=N\OC(=O)CCn1cccc(C(F)(F)F)c1=O)c1ccc(OC(F)(F)F)cc1
CON(C)S(=O)(=O)c1cccc(C(=O)Nc2cccc(S(=O)(=O)NC3=NCCCCC3)c2)c1
COC(=O)[C@@]12C[C@@H](CC(=O)N3CCN(C(=O)c4ccco4)CC3)C(=O)N(CCc3ccc(OC)c(OC)c3)C1=CCC(C)(C)C2
O=C(NCCc1ccncc1)Nc1ccc(F)cc1
O=C(C1CCCC1)N1C[C@@H]2[C@H](c3ccccc31)[C@@H](CO)N2C(=O)c1ccccc1F
NC1=NC(=O)C(CC(=O)c2ccc(Cl)cc2)S1 (centres undefined)
O=C(O)c1ccc2c(c1)C(=O)N(c1cccc3ccccc13)C2=O
O=C(C[C@@H]1C=C[C@@H](NS(=O)(=O)c2cccc(F)c2)[C@@H](CO)O1)NCc1ccc2c(c1)OCO2
Cc1cccc(S(=O)(=O)N2CC[C@@H]3[C@H](CO)Nc4ccc(C#Cc5ccc(F)cc5)cc4[C@@H]32)c1
O=C(COC(=O)CCCN1C(=O)c2cccc3cccc(c23)C1=O)NC1CCS(=O)(=O)C1 (centres undefined)
S=C(NCCCc1cnc[nH]1)NCCCN(Cc1ccc(Cl)cc1)c1ccc(Br)cn1
CCCC(=O)Nc1ccc(C=C(C(C)=O)C(C)=O)cc1
CCC1(CC)NC(=O)N(CC(=O)Nc2ccc(C)cc2C)C1=O
C[C@@H]1CN([C@H](C)CO)C(=O)c2cc(C3=CCCC3)cnc2O[C@@H]1CN(C)Cc1ccc(F)cc1
O=C(C[C@H]1C=C[C@H](NC(=O)c2ccc(F)cc2)[C@H](CO)O1)NCc1ccncn1
CCCN1CCN(CCCNC(=O)C(CC)n2nc(C)c3sc4ccccc4c3c2=O)CC1 (centres undefined)
COc1ccc(C#Cc2ccc([C@@H]3[C@@H](CO)N4CCCCN(C(=O)Nc5ccc(F)cc5)C[C@@H]34)cc2)cc1
Cc1ccc(S(=O)(=O)n2cccc2C)cc1
O=C(NCc1ccncc1)C1CCCN(S(=O)(=O)c2cc(Cl)ccc2Cl)C1 (centres undefined)
COc1cc2c3nnc(-c4ccc(F)cc4)c-3cn(Cc3ccc(C)cc3)c2cc1OC
COCCOC(=O)c1nccnc1C(=O)Nc1ccc(S(=O)(=O)N2CCOCC2)cc1
O=C1SCCC1NC(=O)C(c1ccccc1)c1ccccc1 (centres undefined)
CCOC(=O)c1cc(C)sc1/N=C/C1C(=O)CCCC1=O
Cc1cc2cc(CNC(=O)c3ccc(S(=O)(=O)N4CCCC4)cc3)ccc2n1C
Cc1ccc(S(=O)(=O)N2CCOCC2)cc1NC(=O)COC(=O)Cc1cccs1
CNC[C@@H]1OCCCC[C@@H](C)Oc2ccc(NS(=O)(=O)c3cccs3)cc2C(=O)N([C@H](C)CO)C[C@H]1C
CCNC(=O)NC(=O)CSc1cccc(C(F)(F)F)c1
C[C@@H]1CCCCO[C@@H](CN(C)C(=O)Cc2ccccc2)[C@H](C)CN([C@@H](C)CO)C(=O)c2cc(NC(=O)Cc3ccccc3)ccc2O1
COC(=O)CCCC1=CC2=C(c3ccccc3)C(=O)C(C)(OC(=O)C3CCCC3)C(=O)C2=CN1Cc1ccc2c(c1)OCO2 (centres undefined)
COCC(=O)N1C[C@H]2[C@@H](c3ccccc31)[C@@H](CO)N2C(=O)Nc1ccccc1F
CN(C)S(=O)(=O)c1ccc(NC(=O)CN2CCN(c3ccccn3)CC2)cc1
CCc1noc(C)c1C(=O)Nc1nc(-c2ccc(OC)cc2OC)cs1
COc1ccc(Cl)cc1S(=O)(=O)n1ccnc1
O=C(COC(=O)C12CC3CC(CC(Br)(C3)C1)C2)Nc1c(F)cccc1F
O=C(CC(F)(F)F)N1C[C@@H]2[C@H](c3ccccc31)[C@@H](CO)N2CC1CCOCC1
C[C@@H]1CN([C@H](C)CO)C(=O)c2cc(NS(=O)(=O)c3ccc(Cl)cc3)ccc2O[C@@H](C)CCCCO[C@H]1CN(C)Cc1ccc(Cl)c(Cl)c1
ON(CCc1ccncc1)Cc1ccccc1
Cn1c(=O)c2sccc2n2c(CCCC(=O)N3CCN(c4ccccn4)CC3)nnc12
